# A number with no mark means an inactive call. Inconclusive results are not listed. Entries that show only a call come without a potency. The source made the active and inactive calls. Unless noted, calls follow the shape of the dose curve; as a rule, active = well fitted curve in the direction sought with a large enough effect in the repeat runs; inconclusive = weak or mixed curves; inactive = no such curve, though single readings can be large; an effect the other way counts as inactive or inconclusive.
# Experiments:
# [1] = target: Estrogen receptor (Homo sapiens) (UniProt P03372); assay: qHTS assay to identify small molecule antagonists of the estrogen receptor alpha (ER-alpha) signaling pathway using the BG1 cell line in the presence of 0.1 nM 17-beta-estradiol (AID 1259244); also: nearly all actives have a fitted effect of over 50% in size; also: potency is read from the fitted curve at half-maximal effect
# In short: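 Cells: VM7Luc4E2, endogenous ER-alpha, 4x ERE-luc stable. Pre-culture 5 d, phenol red-free, charcoal-stripped FBS. Plated 24 h, compound + E2 0.1 nM final, 22 h 37C/5% CO2. Readout ONE-Glo luminescence.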
# [2] = qHTS assay to identify small molecule HDAC inhibitors (AID 1259364); also: top concentration of the series differs between compounds; nearly all actives have a fitted effect of over 45% in size
# In short: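 Luminescence from a cell-permeant luminogenic class I/II HDAC substrate reports endogenous deacetylase activity in intact HCT-116 cells treated with compounds for 2 h.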
# [3] = qHTS assay to identify small molecule HDAC inhibitors - cell viability counter screen (AID 1259365); also: series mostly up to about 92 µM; nearly all actives have a fitted effect of over 50% in size
# In short: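 Wild-type HCT-116 cells, 1,500/well, cultured overnight, then compound-treated 2 h at 37 C. Viability measured as ATP luminescence with CellTiter-Glo after 30 min at room temperature.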
# [4] = qHTS assay to identify small molecule agonists of the sonic hedgehog signaling (Shh) pathway - cell viability counter screen (AID 1259366); also: nearly all actives have a fitted effect of over 50% in size; also: potency is read from the fitted curve at half-maximal effect
# In short: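 NIH/3T3-derived Gli1-Luc reporter cells, 2,000 per well, received compound after 4 h and were treated about 23 h at 37C. Viability measured in the same wells by CellTiter-Fluor fluorescence after 1 h.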
# [5] = qHTS assay to identify small molecule antagonists of the sonic hedgehog signaling (Shh) pathway - cell viability counter screen (AID 1259367); also: nearly all actives have a fitted effect of over 55% in size; also: potency is read from the fitted curve at half-maximal effect
# In short: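 After a 4 hr settling period, 3T3 Gli1-Luc cells were treated with DMSO-dissolved chemicals and conditioned medium, kept 24 hr at 37C in 5% CO2, and assayed for viability by CellTiter-Fluor fluorescence following 1 hr reagent incubation.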
# [6] = qHTS assay to identify small molecule agonists of the sonic hedgehog signaling (Shh) pathway (AID 1259368; calls by dose curve;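 also: NIH/3T3-derived 3T3Gli1-Luc cells carrying a stable Gli1-driven firefly luciferase reporter; series mostly up to about 92 µM; nearly all actives have a fitted effect of over 15% in size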)
# In short: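 3T3Gli1-Luc (NIH/3T3 clone, stable Gli1-Luc); 4 hr pre-incubation, then cpd in DMSO 24 hr, 37 C/5% CO2; luciferase reagent 30 min RT; luminescence.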
# [7] = qHTS assay to identify small molecule antagonists of the sonic hedgehog signaling (Shh) pathway (AID 1259369; calls by dose curve; also: nearly all actives have a fitted effect of over 45% in size; also: potency is read from the fitted curve at half-maximal effect)
# In short: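 3T3Gli1-Luc, conditioned-medium-stimulated, 24hr cpd, 37C/5% CO2; Gli1-driven firefly Luc luminescence after 30min RT with luciferase reagent. Cells plated 4hr before cpd.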
# [8] = target: Estrogen receptor beta (Homo sapiens) (UniProt Q92731); assay: qHTS assay to identify small molecule agonists of the estrogen receptor beta (ER-beta) signaling pathway (AID 1259377; active = well fitted activation curve with a large enough effect in the signal ratio in the repeat runs, not every such curve was filed as active; the % refers to the signal ratio)
# In short: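 ER-beta-UAS-bla HEK293T cells in medium with 2% charcoal-stripped FBS were exposed to compounds for 16 h at 37C. Beta-lactamase reporter activity was read as fluorescence after 2 h with LiveBLAzer B/G FRET substrate at room temperature.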
# [9] = target: Estrogen receptor beta (Homo sapiens) (UniProt Q92731); assay: qHTS assay to identify small molecule antagonists of the estrogen receptor beta (ER-beta) signaling pathway (AID 1259378; active = well fitted inhibition curve with a large enough effect in the signal ratio in the repeat runs, not every such curve was filed as active; the % refers to the signal ratio; also: potency is read from the fitted curve at half-maximal effect)
# In short: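 ER-beta-UAS-bla HEK293T (GripTite) cells in 2% charcoal-stripped FBS medium were preincubated 6 hr at 37C, dosed with compound, then stimulated with 1 nM E2 (final) for 16 hr; beta-lactamase reporter read by B/G FRET fluorescence after 2 hr substrate loading.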
# [10] = qHTS assay to identify small molecule phospholipidosis (PLD) inducers (AID 1259344; active = well fitted curve in the direction sought with a large enough effect; an effect the other way counts as inactive or inconclusive)
# In short: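 HepG2 cells grown on collagen I take up LipidTOX Red while exposed to compound for 24 h; after fixation they are imaged at 20x and pit metrics are extracted.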
# Sequence of Estrogen receptor (Homo sapiens) (P03372 whole entry, looked up): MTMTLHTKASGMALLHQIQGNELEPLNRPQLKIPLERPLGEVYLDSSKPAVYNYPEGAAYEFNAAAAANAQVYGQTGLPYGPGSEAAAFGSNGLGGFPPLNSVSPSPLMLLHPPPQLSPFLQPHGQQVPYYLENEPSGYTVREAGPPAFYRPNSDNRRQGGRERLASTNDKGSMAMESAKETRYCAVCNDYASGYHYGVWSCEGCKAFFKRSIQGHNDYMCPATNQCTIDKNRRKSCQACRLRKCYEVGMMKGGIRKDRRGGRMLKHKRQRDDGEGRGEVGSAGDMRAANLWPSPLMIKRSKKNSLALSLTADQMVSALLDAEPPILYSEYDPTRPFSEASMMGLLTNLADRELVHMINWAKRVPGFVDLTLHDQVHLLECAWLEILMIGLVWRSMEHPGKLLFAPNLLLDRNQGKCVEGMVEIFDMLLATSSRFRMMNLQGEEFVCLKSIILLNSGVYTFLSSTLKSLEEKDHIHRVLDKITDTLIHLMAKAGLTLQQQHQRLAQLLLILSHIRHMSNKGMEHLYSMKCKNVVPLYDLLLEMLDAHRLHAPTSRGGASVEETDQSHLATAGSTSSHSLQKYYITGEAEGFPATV
# Sequence of Estrogen receptor beta (Homo sapiens) (Q92731 whole entry, looked up): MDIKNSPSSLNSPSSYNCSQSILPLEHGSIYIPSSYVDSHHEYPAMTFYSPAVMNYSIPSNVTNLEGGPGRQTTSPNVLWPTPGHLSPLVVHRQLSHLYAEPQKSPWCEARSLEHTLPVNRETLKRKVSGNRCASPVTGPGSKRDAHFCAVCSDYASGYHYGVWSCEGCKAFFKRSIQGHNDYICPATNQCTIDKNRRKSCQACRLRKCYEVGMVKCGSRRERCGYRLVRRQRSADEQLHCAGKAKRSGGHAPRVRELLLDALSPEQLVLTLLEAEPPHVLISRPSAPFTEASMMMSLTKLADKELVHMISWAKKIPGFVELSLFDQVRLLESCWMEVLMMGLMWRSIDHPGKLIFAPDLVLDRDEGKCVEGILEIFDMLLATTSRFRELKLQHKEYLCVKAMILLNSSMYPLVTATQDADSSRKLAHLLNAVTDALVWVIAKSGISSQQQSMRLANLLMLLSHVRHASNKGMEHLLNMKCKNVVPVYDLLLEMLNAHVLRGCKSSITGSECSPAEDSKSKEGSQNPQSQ
compound,measurement,setting,value
O=c1cc[nH]cc1,Potency,[1],inactive
same,Potency,[2],inactive
same,Potency,[3],inactive
same,Potency,[4],inactive
same,Potency,[5],inactive
same,Potency,[6],inactive
same,Potency,[7],inactive
same,outcome,[8],inactive
same,Potency,[9],inactive
CCN(CC)c1ccc(C=O)c(O)c1,Potency,[1],inactive
same,Potency,[2],inactive
same,Potency,[3],inactive
same,Potency,[4],inactive
same,Potency,[5],inactive
same,Potency,[6],inactive
same,Potency,[7],inactive
c1ccc2occc2c1,Potency,[1],68.6 µM (active)
same,Potency,[10],inactive
same,Potency,[2],inactive
same,Potency,[3],inactive
same,Potency,[4],inactive
same,Potency,[5],inactive
same,Potency,[6],inactive
C/C(=N\[Si](C)(C)C)O[Si](C)(C)C,Potency,[1],inactive
same,Potency,[2],inactive
same,Potency,[3],inactive
same,Potency,[4],inactive
same,Potency,[5],inactive
same,Potency,[6],inactive
same,Potency,[7],inactive
c1ccc(-c2ccc(C(c3ccccc3)n3ccnc3)cc2)cc1 (stereo not drawn),Potency,[1],inactive
same,Potency,[10],inactive
same,Potency,[2],inactive
same,Potency,[3],inactive
same,Potency,[4],inactive
same,Potency,[5],inactive
same,Potency,[6],inactive
C=CC(C)(C)O,Potency,[1],inactive
same,Potency,[2],inactive
same,Potency,[3],inactive
same,Potency,[4],inactive
same,Potency,[5],inactive
same,Potency,[6],inactive
same,Potency,[7],inactive
same,outcome,[8],inactive
same,Potency,[9],inactive
Cn1c(=O)[nH]c2ncn(C)c2c1=O,Potency,[1],inactive
same,Potency,[2],inactive
same,Potency,[3],inactive
same,Potency,[4],inactive
same,Potency,[5],inactive
same,Potency,[6],inactive
same,Potency,[7],inactive
Brc1cc(Br)cc(Br)c1,Potency,[1],inactive
same,Potency,[2],inactive
same,Potency,[3],inactive
same,Potency,[4],inactive
same,Potency,[5],inactive
same,Potency,[6],inactive
CCc1cccc(CC)c1,Potency,[1],inactive
same,Potency,[2],inactive
same,Potency,[3],inactive
same,Potency,[4],inactive
same,Potency,[5],inactive
same,Potency,[6],inactive
same,Potency,[7],inactive
same,outcome,[8],inactive
same,Potency,[9],inactive
CCCOC(=O)c1ccc(O)cc1,Potency,[1],inactive
same,Potency,[10],inactive
same,Potency,[3],inactive
same,Potency,[4],inactive
same,Potency,[5],inactive
same,Potency,[7],2.43 µM (active)
CCOc1nc(F)cc2nc(S(=O)(=O)Nc3c(Cl)cccc3C(=O)OC)nn12,Potency,[1],inactive
same,Potency,[2],inactive
same,Potency,[3],inactive
same,Potency,[4],inactive
same,Potency,[5],inactive
same,Potency,[6],inactive
same,Potency,[7],inactive
C=CC(=O)OCCOC1C2CCC1C1CC=CC12 (stereo not drawn),"activity change, negative = inhibition",[1],2.43% [at 19 µM]
same,"activity change, negative = inhibition",[2],5.48% [at 19 µM]
same,"activity change, negative = cytotoxicity",[3],3.58% [at 19 µM]
same,"viability change, negative = cytotoxic",[4],9.3% [at 19 µM]
same,"viability change, negative = cytotoxic",[5],5.82% [at 19 µM]
same,activity change,[6],"-1.29% [at 18.9 µM, hits give high values]"
same,"activity change, negative = inhibition",[7],6.04% [at 19 µM]
O=C1CCC(=O)N1,Potency,[1],inactive
same,Potency,[2],inactive
same,Potency,[3],inactive
same,Potency,[4],inactive
same,Potency,[5],inactive
same,Potency,[6],inactive
same,Potency,[7],inactive
same,outcome,[8],inactive
same,Potency,[9],inactive
CC(=O)[C@]1(O)Cc2c(O)c3c(c(O)c2[C@@H](O[C@H]2C[C@H](N)[C@H](O)[C@H](C)O2)C1)C(=O)c1ccccc1C3=O,Potency,[1],inactive
same,Potency,[2],inactive
same,Potency,[3],inactive
same,Potency,[4],0.944 µM (active)
same,Potency,[5],1.19 µM (active)
same,Potency,[7],0.0133 µM (active)
CCc1c(C)cc(N)c(CC)c1N,Potency,[1],inactive
same,Potency,[2],inactive
same,Potency,[3],inactive
same,Potency,[4],inactive
same,Potency,[6],inactive
same,Potency,[7],inactive
same,outcome,[8],inactive
same,Potency,[9],inactive
CCC1(C)C(=O)N(Cl)C(=O)N1Cl (stereo not drawn),Potency,[1],inactive
same,Potency,[2],inactive
same,Potency,[3],inactive
same,Potency,[4],inactive
same,Potency,[5],inactive
same,Potency,[6],inactive
same,Potency,[7],inactive
same,Potency,[9],inactive
C=C(C)CCO,Potency,[1],inactive
same,Potency,[2],inactive
same,Potency,[3],inactive
same,Potency,[4],inactive
same,Potency,[6],inactive
CN[C@H]1CC[C@@H](c2ccc(Cl)c(Cl)c2)c2ccc(S(N)(=O)=O)cc21,Potency,[1],61.1 µM (active)
same,Potency,[2],inactive
same,Potency,[3],inactive
same,Potency,[4],30.6 µM (active)
same,Potency,[5],61.1 µM (active)
same,Potency,[6],inactive
same,Potency,[7],3.06 µM (active)
same,Potency,[9],24.3 µM (active)
Cc1cc(Br)ccc1NC(=O)CCl,Potency,[1],inactive
same,Potency,[2],inactive
same,Potency,[3],inactive
same,Potency,[4],9.69 µM (active)
same,Potency,[5],19.3 µM (active)
same,Potency,[7],4.33 µM (active)
CCOC(=O)OC(=O)OCC,Potency,[1],inactive
same,Potency,[2],inactive
same,Potency,[3],inactive
same,Potency,[4],inactive
same,Potency,[5],inactive
same,Potency,[7],inactive
same,Potency,[9],inactive
CCOC(=O)[C@H](O)[C@@H](O)C(=O)OCC,Potency,[1],inactive
same,Potency,[2],inactive
same,Potency,[3],inactive
same,Potency,[4],inactive
same,Potency,[5],inactive
same,Potency,[6],inactive
same,Potency,[7],inactive
same,Potency,[9],inactive
[Cl][Dy]([Cl])[Cl],Potency,[1],inactive
same,Potency,[2],inactive
same,Potency,[3],inactive
same,Potency,[5],inactive
same,Potency,[6],inactive
same,Potency,[7],8.63 µM (active)
Cc1cccc2c1ccc1ccccc12,Potency,[1],inactive
same,Potency,[2],inactive
same,Potency,[3],inactive
same,Potency,[4],inactive
same,Potency,[6],inactive
same,Potency,[7],inactive
same,Potency,[9],inactive
C=CC(=O)O[C@H]1C[C@@H]2CC[C@@]1(C)C2(C)C,Potency,[1],inactive
same,Potency,[2],inactive
same,Potency,[3],inactive
same,Potency,[4],inactive
same,Potency,[5],inactive
same,Potency,[6],inactive
same,outcome,[8],inactive
same,Potency,[9],inactive
O=C(O)CN(CCCN(CC(=O)O)CC(=O)O)CC(=O)O,"activity change, negative = inhibition",[1],-0.399% [at 19 µM]
same,"activity change, negative = inhibition",[2],1.25% [at 19 µM]
same,"activity change, negative = cytotoxicity",[3],-1.94% [at 19 µM]
same,"viability change, negative = cytotoxic",[4],-10.7% [at 19 µM]
same,"viability change, negative = cytotoxic",[5],-4.5% [at 19 µM]
same,activity change,[6],"-1.26% [at 18.9 µM, hits give high values]"
same,activation,[8],-3.28% [at 19 µM]
same,Potency,[9],2.31 µM (active)
O=c1[nH]cccc1O,Potency,[1],inactive
same,Potency,[2],inactive
same,Potency,[3],inactive
same,Potency,[4],inactive
same,Potency,[7],inactive
same,outcome,[8],inactive
same,Potency,[9],inactive
CCc1cccc(C)c1N(C(=O)CS(=O)(=O)O)C(C)COC (stereo not drawn),Potency,[1],inactive
same,Potency,[2],inactive
same,Potency,[3],inactive
same,Potency,[4],inactive
same,Potency,[7],inactive
same,outcome,[8],inactive
same,Potency,[9],inactive
CC(C)(C)c1cc(CCC(=O)OCCSCCOC(=O)CCc2cc(C(C)(C)C)c(O)c(C(C)(C)C)c2)cc(C(C)(C)C)c1O,Potency,[1],inactive
same,Potency,[2],inactive
same,Potency,[3],inactive
same,Potency,[4],inactive
same,Potency,[7],inactive
same,outcome,[8],inactive
same,Potency,[9],inactive
